Source: PubChem BioAssay (NCATS)
Inconclusive results are not listed. A number with no mark means an inactive call. The source made the active and inactive calls. Calls follow the shape of the dose curve; as a rule, active = well fitted cell-killing curve with a large enough effect; inconclusive = small, poorly fitted or top-dose-only effect, or effect the other way; inactive = no such curve, though single readings can be large or run the other way.

Test: Quantitative highthroughput screen to assess conditional lethalithy of SEM cells grown in RPMI1640 with unreated serum (RPMI+s) (AID 1963883); also: nearly all actives have a fitted effect of over 35% in size
Details: SEM B-ALL cells, CellTiter-Glo viability, 48 h; series mostly up to 45.8 µM; viability: at the top concentration
Text: Assay Provider: Jason Cantor Ph.D.
Department of Biochemistry
University of Wisconsin-Madison, Madison, WI, USA
Chemical screening studies have identified drug sensitivities across hundreds of cancer cell lines but most putative therapeutics fail to translate. Discovery and development of drug candidates in models that more accurately reflect nutrient levels in human blood is a major challenge. Here we performed high-throughput screens in conventional versus Human Plasma-Like Medium (HPLM) to identify compounds that were "missed" when screening using the artificial culture condition. Sets of conditional anticancer compounds spanned phases of clinical development and included non-oncology drugs were assessed. […] We also traced conditional phenotypes for several chemotherapeutics to availability of HPLM-specific metabolites and confirmed others for compounds whose reported targets are encoded by nonessential genes. Our findings establish generalizable strategies for exploiting conditional lethality in HPLM to reveal therapeutic candidates and mechanisms of action in cancer cells.
Described herein are the results of each viability screens against three cell lines: NOMO1 (an acute myeloid leukemia cell line); P12-Ichikawa (a T-cell acute lymphoblastic leukemia); and SEM (a B-cell ALL). Each assay was screened using 3 different cell culture media: homemade human plasma-Like medium with 10% dialyzed fetal bovine serum (HPLM+ds); RPMI1640 with 10% untreated FBS and 5mM glucose (RPMI+s); and RPMI1640 with 10% dialyzed fetal bovine serum and 5 mM glucose (RPMI+ds).
PROTOCOL TABLE (as described by Inglese J, Shamu CE and Guy RK. 2007)
SEQUENCE No. (e.g., 1, 2, 3, etc.); […] (e.g., Cells, Incubation, Reagent, etc.); VALUE and DESCRIPTION.
1; Cells; 5 uL; white, solid bottom 1536-well Greiner assay plate.
2; Compounds; 23 nL; Kalypsis pin tool (Wako USA) equipped with a 1536-well pin head to transfer to the assay plates.
3; Incubation; 48 hours; 37C incubation.
4; Reagent; 3 uL; CellTiter Glo (Promega).
5; Incubation; 5 min, room temperature
6; Detection; Luminescence, Viewlux PerkinElmer.
NOTES (numbers refer to Sequence numbers above)
1. Briefly, 5 ul of cell reagent was dispensed using a Multidrop Combi Dispenser. The NOMO1 and SEM cells were plated at 500 cells/well and the P12-Ichikawa line at 1000 cells/well.
2. After seeding the cells, 23 nL of MIPE 4.1 library compounds (in DMSO) were added to each plate using a Kalypsys 1536 Pintool dispenser. Bortezomib at final concentration of […] and DMSO were added to each plate as positive and negative controls respectively. For each screen, MIPE 4.1 compounds were added over an eleven-point concentration range […] in 3-fold dilutions.
3. Each plate was covered with a stainless steel gasketed lid to prevent evaporation and incubated for 48 hour at 37C, 95% relative humidity, and 5% CO2.
4-5. Three microliter CellTilter-GloTM luminescent substrate mix (Promega) reagent was added to the assay plate and incubated at room temperature for 5 min.
6. The luminescence signal was measured using a ViewLux (PerkinElmer) multiplate reader with a 2 second exposure time per plate. Data for each compound were normalized as percent viability such that measurements for DMSO and the empty well controls in each plate were defined as 100% and 0%, respectively.
Potency is read from the fitted curve at half-maximal effect.

SMILES	viability	Potency
CC(C)c1cccc(C(C)C)c1O	97.8%	
C=CCON=C(C[C@H]1O[C@@H]2O[C@]3(C)CC[C@@H]4[C@H](C)CC[C@@H]([C@H]1C)[C@@]24OO3)[C@H]1O[C@@H]2O[C@]3(C)CC[C@H]4[C@H](C)CC[C@@H]([C@@H]1C)[C@@]24OO3		1050 nM (active)
COC[C@@H](NC(C)=O)C(=O)NCc1ccccc1	101%	
CC(C)N(CCNC(=O)CN1CCCC1=O)C(C)C	85%	
CC(=O)N(C)c1cccc(-c2ccnc3c(C(=O)c4cccs4)cnn23)c1	97.7%	
C=C(C)[C@H]1Cc2c(ccc3c2O[C@@H]2COc4cc(OC)c(OC)cc4[C@@H]2C3=O)O1		4180 nM (active)
NC1CC1c1ccccc1 (stereo not given)	94.1%	
COc1ccc(C(=O)c2c(C)n(CCN3CCOCC3)c3ccccc23)cc1	78.9%	
C[C@@H]1CC[C@H]2[C@@H](C)C(=O)O[C@@H]3O[C@@]4(C)CC[C@H]1[C@]32OO4	101%	
COc1ccc2c(c1OC)CN1CCc3cc4c(cc3C1C2)OCO4 (stereo not given)		372 nM (active)
C[C@](O)(CS(=O)(=O)c1ccc(F)cc1)C(=O)Nc1ccc(C#N)c(C(F)(F)F)c1	75.9%	
CC(C)(C)c1cc(C=C(C#N)C#N)cc(Br)c1O	100%	
CN(C)CCN(C)CCc1ccc(Cl)c(Cl)c1	102%	
O=C1CCC[C@@H]2[C@H]3CCCN4CCC[C@@H](CN12)[C@@H]34	84%	
COc1cc(C(=O)N2CC[C@@H](O)[C@@H](N)C2)cc2nc(-c3cc4ccccc4n3CC3CC3)n(C)c12		186 nM (active)
CN1C(=O)CCS(=O)(=O)C1c1ccc(Cl)cc1 (stereo not given)	97.5%	
CCOP(=O)(OCC)C(C)NC(=O)N(CCCl)N=O (stereo not given)	72.4%	
CCC1(c2ccc(N)cc2)CCC(=O)NC1=O (stereo not given)	105%	
O=C(Nc1ccncc1)C(=O)c1cn(Cc2ccc(Cl)cc2)c2ccccc12		52.6 nM (active)
O=C(O)CNC(=O)c1c(O)c2ccccc2n(Cc2ccccc2)c1=O	92.3%	

SMILES	viability	Potency
O=C(NCC1CCOCC1)c1cnc(Nc2ccc(Cl)cc2Cl)nc1C(F)(F)F	88%	
Cc1ccccc1-n1c(Cn2ncc3c(N)ncnc32)nc2cccc(C)c2c1=O	102%	
CC[C@@H]1[C@@H](C)O[C@@](O)([C@@H](C)[C@H](O)[C@H](C)[C@H]2OC(=O)C=CC=C[C@@H](C)[C@@H]([C@@H](C)[C@@H](O)[C@H](C)[C@@]3(O)C[C@H](O[C@H]4C[C@H](O)[C@H](O)[C@H](C)O4)[C@H](CC)[C@@H](C)O3)OC(=O)C=CC=C[C@@H]2C)C[C@H]1O[C@H]1C[C@H](O)[C@H](O)[C@H](C)O1		2640 nM (active)
C=C[C@@H]1CN2CCC1C[C@@H]2[C@@H](O)c1ccnc2ccccc12 (stereo not given in full)		16600 nM (active)
O=S(=O)(CC1CS1)c1ccc(Oc2ccccc2)cc1 (stereo not given)		20900 nM (active)
COc1ccc2c(c1)[C@]13CCCCC1C(C2)N(C)CC3 (stereo not given in full)	103%	
Cc1c(N)nc([C@H](CC(N)=O)NC[C@@H](N)C(N)=O)nc1C(=O)N[C@H](C(=O)N[C@@H](C)[C@H](O)[C@@H](C)C(=O)N[C@@H](C(=O)NCCc1nc(-c2nc(C(=O)NCCC[S+](C)C)cs2)cs1)[C@@H](C)O)C(O[C@H]1O[C@H](CO)[C@H](O)[C@@H](O)[C@@H]1O[C@H]1O[C@H](CO)[C@@H](O)[C@H](OC(N)=O)[C@H]1O)c1cnc[nH]1 (stereo not given in full)		3320 nM (active)
COC1=C[C@@H]2[C@@H]3Cc4ccc(OC)c(O)c4[C@]2(CCN3C)CC1=O	96%	
CC(C)(C)[C@]1(O)C[C@@H]2OC(=O)C[C@@]23C(=O)O[C@@H]2OC(=O)[C@H](O)C213 (stereo not given in full)	103%	
C[C@]12CC[C@@H]3[C@@H](CCC4=CC(=O)CC[C@@H]43)[C@@H]1CC[C@@H]2OC(=O)CCc1ccccc1	98.4%	
CCN(CC)C(=O)c1ccc(C2=CC3(CCNCC3)Oc3cccc(O)c32)cc1	80.2%	
C[C@]12CC[C@@H]3c4ccc(OC(=O)N(CCCl)CCCl)cc4CC[C@H]3[C@@H]1CC[C@@H]2OP(=O)(O)O		14800 nM (active)
O=c1[nH]c2ccc(Cl)cc2c(N[C@@H]2CN3CCC2CC3)c1-c1nc2ccccc2[nH]1		83.3 nM (active)
CC(C)(O)C=CC(=O)[C@](C)(O)[C@H]1[C@H](O)C[C@]2(C)[C@@H]3CC=C4[C@@H](C=C(O)C(=O)C4(C)C)[C@]3(C)C(=O)C[C@@]12C		46.9 nM (active)
CCCC[N+]1(C)[C@H]2CC(OC(=O)[C@H](CO)c3ccccc3)C[C@H]1[C@H]1O[C@H]12 (stereo not given in full)	90.1%	
C[C@]12CC[C@H]3[C@@H](CCC4=CC(=O)CC[C@@]43C)[C@H]1CC[C@H]2OC(=O)CCC1CCCC1	84.8%	
NC1=NC(=O)N2CC12 (stereo not given)		1870 nM (active)
C[C@@H]1CC[C@@]2(OC1)O[C@H]1C[C@H]3[C@@H]4CC=C5C[C@@H](O[C@@H]6O[C@H](CO)[C@@H](O[C@@H]7O[C@@H](C)[C@H](O)[C@@H](O)[C@@H]7O)[C@H](O)[C@@H]6O[C@@H]6O[C@@H](C)[C@H](O)[C@@H](O)[C@@H]6O)CC[C@]5(C)[C@@H]4CC[C@]3(C)[C@@H]1[C@H]2C		14800 nM (active)
C[C@@]12OC(=O)[C@]1([C@@H](O)[C@@H]1C=CCCC1)NC(=O)[C@H]2CCCl		52.6 nM (active)
CN(C)CCc1ccc(O)cc1	92.5%	
